SMN2 splice up: enhancers of SMN2 splice variant expression; HEK293 SMN2-luciferase splicing reporter, luminescence, 30-36 h; Potency, µM (series often up to 46.1 µM), without a hit: top-dose activity change, positive = activation, usual class: activators; 210,000 compounds, 2.8% hits; also: % of control where 0% means no effect; nearly all actives have a fitted effect of over 55% in size
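qHTS luciferase splicing reporter: luminescence rises when SMN2 exon 7 is included in transfected HEK293 cells. Compound exposure lasted 30-36 h at 37C, with 4.5 mM final sodium butyrate as control, followed by a ONE-Glo read.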
FLuc modulator: counter-screen for miR-21 project: firefly luciferase inhibitors or activators; purified FLuc, Km substrates, luminescence inhibition; Potency, µM (series often up to 57.5 µM), for inactives: at the highest dose activity change, negative = inhibition, hits mostly inhibitors; 360,000 compounds, 6.9% hits; AID 588342;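 also: plate controls were vehicle for no effect and reference inhibitor for full effect; nearly all actives have a fitted effect of over 55% in size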
Target sequence (P08659 whole entry, looked up): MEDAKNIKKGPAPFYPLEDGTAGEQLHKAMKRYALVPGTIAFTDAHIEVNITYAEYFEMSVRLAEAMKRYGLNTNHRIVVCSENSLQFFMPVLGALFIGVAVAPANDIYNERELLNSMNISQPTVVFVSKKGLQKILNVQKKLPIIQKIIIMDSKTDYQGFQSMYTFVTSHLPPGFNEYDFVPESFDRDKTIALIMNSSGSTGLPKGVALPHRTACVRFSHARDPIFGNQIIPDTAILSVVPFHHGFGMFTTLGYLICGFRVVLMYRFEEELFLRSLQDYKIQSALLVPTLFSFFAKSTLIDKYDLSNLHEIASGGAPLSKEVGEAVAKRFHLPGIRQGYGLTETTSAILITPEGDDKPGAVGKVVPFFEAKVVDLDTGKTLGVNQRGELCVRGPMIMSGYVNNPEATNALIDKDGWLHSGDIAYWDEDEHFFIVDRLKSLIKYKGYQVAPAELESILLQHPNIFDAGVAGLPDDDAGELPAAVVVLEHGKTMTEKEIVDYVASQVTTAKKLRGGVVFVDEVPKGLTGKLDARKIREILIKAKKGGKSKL
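Biochemical qHTS of compounds, final roughly 60 µM downward over six points, against 10 nM purified firefly luciferase using Km concentrations of substrates (10 uM D-luciferin, 10 uM ATP) in Tris acetate pH 7.5 buffer; luminescence output.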
NPC1 prom act: activates the NPC1 promoter; Huh7 NPC1 promoter luciferase reporter, 24 h; Potency, µM (highest dose often 9.22 µM), for inactives: top-dose activation, most hits filed as activators; 320,000 compounds, 2.4% hits; AID 485313; also: % of control where 0% means no effect; nearly all actives have a fitted effect of over 60% in size
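Luciferase expression driven by the NPC1 promoter was measured in stably transfected Huh7 cells after a 24 h compound incubation, using a luciferase reagent and a luminescence read.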
ELG1 genotox: inducers of genotoxicity in HEK293T ELG1-luciferase cells; HEK293T ELG1-luciferase reporter, luminescence, 16 h; 330,000 compounds, 1.3% hits; Potency, µM (series often up to 46 µM), without a hit: at the top dose activity change, positive = activation, most hits filed as activators; also: % of control where 0% means no effect; nearly all actives have a fitted effect of over 60% in size
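16 hr compound incubation (37 °C, 5% CO2) of HEK293T cells carrying luciferase-tagged ELG1; luciferase then measured by ONE-Glo luminescence after 30 min at RT.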
Rab9 prom act: activators of Rab9 promoter. Huh7 Rab9 promoter-luciferase reporter, luminescence, 24 h. Potency, µM (series often up to 9.22 µM), for the others: top-dose activation, negative = inhibition, most hits filed as activators. 320,000 compounds, 2.8% hits. AID 485297; also: % of control where 0% means no effect; nearly all actives have a fitted effect of over 60% in size
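Promoter activation is measured as luciferase luminescence in Huh7 cells stably transfected with a Rab9 promoter–luciferase construct, following 24 h compound exposure at 37 °C and 10 min reagent incubation at ambient temperature.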
Active calls of the source: *; [ ] = another dose, or the depositor's remark. Most compounds without a hit are left out; they make up all but 7.4% or so of the library. Calls follow the shape of the dose curve; as a rule, active = well fitted curve in the direction sought with a large enough effect; inconclusive = small, poorly fitted or top-dose-only effect, or another doubt; inactive = no such curve, though single readings can be large; an effect the other way counts as inactive or inconclusive. Potency is read from the fitted curve at half-maximal effect.

How did N#Cc1ccccc1OCC(=O)Nc1ccc2c(c1)OCCO2 do in these assays?
FLuc modulator: 9.53µM*; NPC1 prom act: inconclusive; ELG1 genotox: inconclusive; Rab9 prom act: 1.41µM*

Results for COc1cccc(/C=N/N2C(=O)CSC2=S)c1O ?
SMN2 splice up: 10.8%; FLuc modulator: 26.9µM*; NPC1 prom act: 7.6%; ELG1 genotox: 2.4%; Rab9 prom act: -1.4%

Results for CC1(C)Oc2ccc(NC(=O)c3ccco3)cc2O1 ?
SMN2 splice up: 12.6µM*; FLuc modulator: 6.01µM*; NPC1 prom act: 1µM*; ELG1 genotox: inconclusive; Rab9 prom act: 2.51µM*

Results for Brc1cccc(OCCSc2ncccn2)c1 ?
SMN2 splice up: 25.8%; FLuc modulator: inconclusive; NPC1 prom act: 0.2%; ELG1 genotox: 11.5%; Rab9 prom act: inconclusive

What do the screens show for `COc1ccc(-n2nc(C(=O)NCC(=O)NCCCN3CC(C)CC(C)C3)c3ccccc3c2=O)cc1Cl` (stereo not given)?
FLuc modulator: -1.5%; NPC1 prom act: -2.7%; ELG1 genotox: 1.0%; Rab9 prom act: -1.7%

Results for Cc1cc(C)nc(SCc2csc(-c3ccccc3)n2)n1 ?
SMN2 splice up: 5.01µM*; FLuc modulator: 3.38µM*; NPC1 prom act: 2.51µM*; ELG1 genotox: 4.61µM*; Rab9 prom act: 1.41µM*

What do the screens show for `COc1cccc(NC(=O)COc2ccccc2)c1`?
FLuc modulator: inconclusive; NPC1 prom act: inconclusive; ELG1 genotox: inconclusive; Rab9 prom act: 19.1%

Results for c1ccc(Cc2nnc(-c3ccccc3)o2)cc1 ?
SMN2 splice up: inconclusive; FLuc modulator: 23.9µM*; NPC1 prom act: inconclusive; ELG1 genotox: 3.26µM*; Rab9 prom act: inconclusive

Results for CNS(=O)(=O)c1cccc(C(=O)OCC(=O)Nc2ccc(N3CCCCC3)cc2)c1 ?
SMN2 splice up: 22.1%; FLuc modulator: inconclusive; NPC1 prom act: 4.4%; ELG1 genotox: 0.2%; Rab9 prom act: inconclusive

What do the screens show for `CCOc1ccc(OCC)c(Nc2cc(C)nc3ncnn23)c1`?
SMN2 splice up: 11.2µM*; FLuc modulator: -0.7%; NPC1 prom act: -8.8%; ELG1 genotox: 20.6µM*; Rab9 prom act: -4.5%

What do the screens show for `CC1(CCc2ccc3c(c2)OCO3)NCCc2c1[nH]c1ccccc21` (stereo not given)?
FLuc modulator: -0.4%; NPC1 prom act: -2.0%; ELG1 genotox: -5.6%; Rab9 prom act: -4.8%

What do the screens show for `O=C(O)CN1C(=O)/C(=C/c2ccsc2)SC1=S`?
SMN2 splice up: -11.8%; FLuc modulator: 19µM*; NPC1 prom act: -3.6%; ELG1 genotox: 0.6%; Rab9 prom act: 0.9%

What do the screens show for `O=C(c1cc(-c2ccc3c(c2)OCO3)on1)N1CCCCC1`?
FLuc modulator: 0.849µM*; NPC1 prom act: 0.316µM*; ELG1 genotox: 0.116µM*; Rab9 prom act: 0.501µM*

Results for O=C(CSc1ncc(-c2ccc(F)cc2)n1Cc1ccco1)Nc1ccc2c(c1)OCO2 ?
SMN2 splice up: -0.6%; FLuc modulator: 19µM*

What do the screens show for `O=C(N/N=C/c1cn(-c2ccccc2)nc1-c1cc2ccccc2o1)c1cccnc1`?
SMN2 splice up: 3.98µM*; FLuc modulator: 2.13µM*; NPC1 prom act: inconclusive; ELG1 genotox: inconclusive; Rab9 prom act: inconclusive

Results for O=C(COc1ccc(Cl)cc1Cl)NNC(=S)Nc1ccc(F)cc1 ?
FLuc modulator: 16.9µM*; NPC1 prom act: 0.9%; ELG1 genotox: -0.5%; Rab9 prom act: -2.9%

How did COc1ccc(-c2cn(Cc3ccc4c(c3)C(=O)c3ccccc3C4=O)nn2)cc1 do in these assays?
FLuc modulator: -1.6%; NPC1 prom act: 0.3%; ELG1 genotox: 12.1%; Rab9 prom act: -2.8%

Results for Cc1cccc(C)c1NC(=O)CN1C(=O)C2CC=CCC2C1=O (stereo not given) ?
FLuc modulator: 5.3%; NPC1 prom act: -1.7%; ELG1 genotox: 3.2%; Rab9 prom act: -2.9%

Results for Cc1ccc(CSC2=NCCN2S(=O)(=O)c2ccc(F)cc2)cc1 ?
FLuc modulator: -1.6%; NPC1 prom act: 1.0%; ELG1 genotox: -6.6%; Rab9 prom act: 7.9%

What do the screens show for `Cc1nn(-c2ccccc2)c2sc(C(=O)O)cc12`?
SMN2 splice up: inconclusive; FLuc modulator: inconclusive; NPC1 prom act: 1.3%; ELG1 genotox: 0.3%; Rab9 prom act: 3.4%

What do the screens show for `Cc1c(NC(=O)c2ccc(N3CCCC3)c([N+](=O)[O-])c2)cccc1-c1nc2ccccc2s1`?
SMN2 splice up: -36.8%; FLuc modulator: 2.69µM*; NPC1 prom act: 1.3%; ELG1 genotox: -4.5%; Rab9 prom act: 16.6%

What do the screens show for `CC(C)COc1ccc(C(=O)Nc2ccc(NC(=O)c3ccco3)c(Cl)c2)cc1`?
SMN2 splice up: -26.5%; FLuc modulator: -20.0%; NPC1 prom act: -1.3%; ELG1 genotox: inconclusive; Rab9 prom act: 2.5%

How did COc1ccc(/C=C/C(=O)Nc2cccc(F)c2)cc1 do in these assays?
SMN2 splice up: 3.98µM*; FLuc modulator: 0.849µM*

How did COc1ccccc1N1CCN(c2c(CN3CCCC3)c(=O)oc3ccccc23)CC1 do in these assays?
SMN2 splice up: -4.0%; FLuc modulator: 0.9%

Results for CCn1cnc2cc(NC(=O)c3cccs3)ccc21 ?
SMN2 splice up: 12.6µM*; FLuc modulator: 15.1µM*; NPC1 prom act: 3.55µM*; ELG1 genotox: inconclusive; Rab9 prom act: 2.24µM*

How did Cc1ccc2nc(-c3cccnc3)oc2c1 do in these assays?
SMN2 splice up: inconclusive; FLuc modulator: 8.49µM*; NPC1 prom act: inconclusive; ELG1 genotox: inconclusive; Rab9 prom act: 1.26µM*

What do the screens show for `Cc1ccc(C)c(S(=O)(=O)Nc2nc3ccc(S(N)(=O)=O)cc3s2)c1`?
FLuc modulator: inconclusive; NPC1 prom act: -1.6%; ELG1 genotox: 0.1%; Rab9 prom act: 1.5%

How did COc1cccc(N(CC(=O)NCCSCc2ccc(Cl)cc2)S(C)(=O)=O)c1 do in these assays?
FLuc modulator: -5.2%; NPC1 prom act: 0.2%; ELG1 genotox: -22.7%; Rab9 prom act: 8.3%

Results for Cc1ccc(C(C)C)c(OCC(=O)NC2CCN(C)CC2)c1 ?
FLuc modulator: -0.6%; NPC1 prom act: 0.9%; ELG1 genotox: 0.8%; Rab9 prom act: -2.1%

Results for Cc1cc(Cl)c(C)c(S(=O)(=O)Oc2ccccc2NC(=O)CCC(=O)O)c1Cl ?
FLuc modulator: -1.4%; NPC1 prom act: -7.3%; ELG1 genotox: 1.4%; Rab9 prom act: -8.1%

What do the screens show for `COc1ccc(C(=O)NCCn2cc(SCC(=O)Nc3cccc(C)c3)c3ccccc32)cc1`?
SMN2 splice up: -22.6%; FLuc modulator: inconclusive

How did COc1cccc(/C=C2\N=C3CCCCCN3C2=O)c1 do in these assays?
SMN2 splice up: -0.4%; FLuc modulator: 13.5µM*; NPC1 prom act: 0.1%; ELG1 genotox: inconclusive; Rab9 prom act: 2.4%

Results for CCOC(=O)c1[nH]c2ccccc2c1NC(=O)c1ccccc1OCC ?
SMN2 splice up: -39.5%; FLuc modulator: -2.4%

Screening data as filed in PubChem BioAssay.
